From PubChem BioAssay (Tox21) come the findings set out here.

Each structure is given as a SMILES string. Values without a mark were called inactive. Records with an inconclusive call do not appear. Calls of active or inactive are those of the source. The call rests on the fitted dose curve.
On the % scale 0 is the no-effect control and ±100 the full control effect.

Sequence of Acetylcholinesterase (Homo sapiens) (P22303 whole entry, looked up): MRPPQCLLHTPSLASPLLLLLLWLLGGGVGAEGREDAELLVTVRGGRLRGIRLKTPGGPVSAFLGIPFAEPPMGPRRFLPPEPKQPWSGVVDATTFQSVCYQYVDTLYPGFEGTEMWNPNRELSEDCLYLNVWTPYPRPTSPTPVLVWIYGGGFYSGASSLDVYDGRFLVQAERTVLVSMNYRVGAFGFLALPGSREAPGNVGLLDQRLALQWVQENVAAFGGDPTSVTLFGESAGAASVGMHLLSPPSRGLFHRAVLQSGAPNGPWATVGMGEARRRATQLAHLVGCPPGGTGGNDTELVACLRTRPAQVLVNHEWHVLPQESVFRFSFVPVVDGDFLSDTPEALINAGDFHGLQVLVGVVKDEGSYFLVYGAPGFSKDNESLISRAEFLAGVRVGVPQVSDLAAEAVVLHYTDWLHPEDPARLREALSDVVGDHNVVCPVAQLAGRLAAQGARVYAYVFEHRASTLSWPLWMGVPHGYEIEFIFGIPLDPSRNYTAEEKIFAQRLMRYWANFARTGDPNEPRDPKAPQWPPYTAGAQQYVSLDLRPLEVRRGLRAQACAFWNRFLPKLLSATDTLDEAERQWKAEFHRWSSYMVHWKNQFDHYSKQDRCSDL

The first experiment has as its target Acetylcholinesterase (Homo sapiens) (UniProt P22303). Briefly: Acetylcholinesterase (AChE) small molecule antagonists: fluorescence cell-based qHTS assay (AID 1347398). Further: nearly all actives have a fitted effect of over 50% in size. To be noted: SH-SY5Y cells; Potency: AChE activity; outcome: AChE activity; series mostly up to 115 µM; activity change, negative = inhibition: at the top concentration. In outline: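 Cellular AChE activity read as thiocholine from acetylthiocholine hydrolysis, detected by Thiolite Green fluorescence at 490/520 nm after 40 min at room temperature. Compounds were pre-incubated 30 min at 37 C on adherent SH-SY5Y cells.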
On to `Clc1ccccn1`, for which the Potency result was “inactive”.
Same read-out and setting: for `COc1ccc2c(c1)c(CC(=O)O)c(C)n2C(=O)c1ccc(Cl)cc1` the value was “inactive”.
Consider `CC(CNC1CCCCC1)OC(=O)c1ccccc1` (stereo not given), for which the “activity change, negative = inhibition” value was -4.25% [at 53.7 µM].
For the compound `Cc1ccc(N)c(S(=O)(=O)O)c1`, the Potency result is “inactive”.
As to `Cc1cccc(OCCOc2cccc(C)c2)c1`, the “activity change, negative = inhibition” value was 3.38%.
For `O=[Se](O)O`, the Potency entry was “inactive”.
`CCCCCCCCCCCCCOC(=O)CCSCCC(=O)OCCCCCCCCCCCCC`: the activity change, negative = inhibition is -0.492% [at 23.8 µM].
On the same count and under the same terms, for `O=C(OCC1CO1)C1CCCCC1C(=O)OCC1CO1` (stereo not given) the value was -1.71%; for `C=CC(=O)N1CCOCC1`, 0.125%; for `C=C(C)C(=O)OCCOP(=O)(O)O`, 1.37%.
Take `O=C(NCC1CN(c2ccc(N3CCOCC3=O)cc2)C(=O)O1)c1ccc(Cl)s1` (stereo not given): the “activity change, negative = inhibition” value was 2.49% [at 53.7 µM].
On the same count and under the same terms, for `CCC1(C)CC(=O)NC1=O` (stereo not given) the value was 28.3% [at 53.7 µM].
For `CCCCCC(=O)O`, the Potency entry was “inactive”.
The same measure, in the same setting: for `NC(N)=NC(N)=NCCc1ccccc1` the value was “inactive”.
Take `Nc1nc(N)c2nc(CNc3ccc(C(=O)N[C@@H](CCC(=O)O)C(=O)O)cc3)cnc2n1`: the “activity change, negative = inhibition” value is -8.7%.

For the next experiment the target is unchanged. Briefly: Acetylcholinesterase (AChE) small molecule antagonists: enzyme-based qHTS assay with human liver microsomes (AID 1347399). Further: nearly all actives have a fitted effect of over 60% in size. To be noted: Potency: qHTS inhibition; outcome: qHTS inhibition; series mostly up to 115 µM; activity change, negative = inhibition: at the top concentration. In outline:
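Recombinant human AChE (50 mU/mL in the enzyme mix) and human liver microsomes (0.25 mg/mL final) were preincubated with compound and NADPH (0.25 mg/mL final) for 30 min at 37 C. Acetylthiocholine/DTNB was then added; thiocholine was read colorimetrically after 10 min at room temperature.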
As to `O=C1c2ccccc2C(=O)c2c1ccc(O)c2O`, the “activity change, negative = inhibition” value is 0.504% [at 53 µM].
Still for that read-out and setting: the same measure for `CC1(C)O[C@@H]2C[C@H]3[C@@H]4C[C@H](F)C5=CC(=O)C=C[C@]5(C)[C@H]4[C@@H](O)C[C@]3(C)[C@]2(C(=O)CO)O1`: -0.42% [at 53 µM].
The same measure, in the same setting: for `c1ccc2sc(SSc3nc4ccccc4s3)nc2c1` the value was -1.01% [at 23.6 µM]; for `O[Si](c1ccccc1)(c1ccccc1)c1ccccc1`, 5.27%.
In the case of `NS(=O)(=O)c1cc(-c2nn[nH]n2)c(NCc2cccs2)cc1Cl`, the “activity change, negative = inhibition” value was -0.0845% [at 53 µM].
Consider `CC(C)Nc1ccccc1`, for which the “activity change, negative = inhibition” value was -1.53%.
Same read-out and setting: the same measure for `CCCCCCCC`: -0.0513%.
On to `Nc1ccc(C(=O)N2CC3CC(CN(Cc4ccccc4)C3)C2)cc1`, for which the “activity change, negative = inhibition” value is 2.8% [at 53 µM].
Regarding `COCC(C)O` (stereo not given), the Potency entry is “inactive”.
On to `CC/C=C\CCOC(=O)CC`, for which the “activity change, negative = inhibition” value was -0.431%.
The same measure, in the same setting: the same measure for `CN(C)c1ccc(CCO)cc1`: -0.155%.
The same measure, in the same setting: for `CCCc1nn(C)c2c(=O)[nH]c(-c3cc(S(=O)(=O)N4CCN(C)CC4)ccc3OCC)nc12` the value was -0.808% [at 53 µM]; for `O=C[C@@H](O)[C@H](O)[C@H](O)CO`, 0.535%; for `CCCCCCC1CCCC(=O)O1` (stereo not given), 0.306%.
The same measure, in the same setting: the same measure for `O=[N+]([O-])c1cccc(C(F)(F)F)c1`: -0.188%; for `Cc1ccc(Nc2c(F)cccc2Cl)c(CC(=O)O)c1`: 0.143% [at 53 µM].
For `C[N+](C)(C)CCO`, the compound was classed as inactive.
With `CCOC(=O)CC(C(C)=O)C(C)=O`, the “activity change, negative = inhibition” value was 1.22%.
For `CCCCCCC(O)CCCCCCCCCCC(=O)O` (stereo not given), the Potency entry is “inactive”.
In the case of `OCCCCC(O)CO` (stereo not given), the “activity change, negative = inhibition” value was -2.64%.
Take `CCCCC/C=C/CC(=O)OC`: the “activity change, negative = inhibition” value is -1.72%.
As to `CCCOCCO`, the Potency result was “inactive”.
For `N=c1ccn2c(n1)O[C@H]1[C@H](O)[C@@H](CO)O[C@H]12`, the “activity change, negative = inhibition” value was 1.53%.
In the case of `CC(C)CCCCCCN`, the “activity change, negative = inhibition” value was -0.539%.
On the same count and under the same terms, the same measure for `CC(=O)N1CCN(c2ccc(OC[C@H]3CO[C@](Cn4ccnc4)(c4ccc(Cl)cc4Cl)O3)cc2)CC1`: -0.588%.
Turning to `Clc1ccccn1`, the Potency entry is “inactive”.
On the same count and under the same terms, for `COc1ccc2c(c1)c(CC(=O)O)c(C)n2C(=O)c1ccc(Cl)cc1` the value was “inactive”.
In the case of `CC(CNC1CCCCC1)OC(=O)c1ccccc1` (stereo not given), the “activity change, negative = inhibition” value is 1.51% [at 53 µM].
Turning to `Cc1ccc(N)c(S(=O)(=O)O)c1`, the Potency entry was “inactive”.
As for `Cc1cccc(OCCOc2cccc(C)c2)c1`, the “activity change, negative = inhibition” value was -0.311%.
Turning to `O=[Se](O)O`, the Potency result was “inactive”.
For `CCCCCCCCCCCCCOC(=O)CCSCCC(=O)OCCCCCCCCCCCCC`, the activity change, negative = inhibition was 0.346% [at 23.6 µM].
The same measure, in the same setting: for `O=C(OCC1CO1)C1CCCCC1C(=O)OCC1CO1` (stereo not given) the value was -0.669%; for `C=CC(=O)N1CCOCC1`, -0.0711%.
Still for that read-out and setting: the same measure for `C=C(C)C(=O)OCCOP(=O)(O)O`: -0.939%; for `O=C(NCC1CN(c2ccc(N3CCOCC3=O)cc2)C(=O)O1)c1ccc(Cl)s1` (stereo not given): 1.02% [at 53 µM]; for `CCC1(C)CC(=O)NC1=O` (stereo not given): 4.56% [at 53 µM].
In the case of `CCCCCC(=O)O`, the Potency entry is “inactive”.
The same measure, in the same setting: the same measure for `NC(N)=NC(N)=NCCc1ccccc1`: “inactive”.
Take `Nc1nc(N)c2nc(CNc3ccc(C(=O)N[C@@H](CCC(=O)O)C(=O)O)cc3)cnc2n1`: the “activity change, negative = inhibition” value was 7.08%.
